Screens as filed in PubChem.
GLS inh: glutaminase GLS (human) inhibition | O94925 | GLS enzymatic activity, qHTS titration | Potency, µM (series often up to 45.5 µM), usual class: inhibitors | 0.21% of 410,000 active
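Enzyme dispensed in phosphate buffer (45 mM, pH 8.2, 0.02% Tween-20), compounds pinned in, then 1 mM L-glutamine solution and the glutamate oxidase–HRP–Amplex Red mix added; fluorescence read immediately and again after 30 min at room temperature.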
L3MBTL1 inh: inhibitors of human L3MBTL1. Q9Y468. AlphaScreen L3MBTL1–H3K9me1 peptide binding. Potency, µM (top dose mostly 57.1 µM), actives largely listed as inhibitors. 0.66% of 230,000 active. AID 485360; also: nearly all actives have a fitted effect of over 60% in size
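AlphaScreen assay: L3MBTL1 (50 nM final) was preincubated 30 min at room temperature with biotinylated H3(1-15)K9me1 peptide (75 nM final), then 30 min with library compounds; streptavidin donor and nickel chelate acceptor beads (10 ug/mL final) added, 30 min dark.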
JMJD2A Tudor: blocks the human JMJD2A Tudor domain; O75164; AlphaScreen JMJD2A-Tudor / H3K4me3 peptide binding; Potency, µM (titrated, usually from 114 µM), usual class: inhibitors; 4.4% of 390,000 active; also: nearly all actives have a fitted effect of over 50% in size
BAZ2B inh: inhibitors of human BAZ2B bromodomain | Q9UIF8 | AlphaScreen BAZ2B-H3K14Ac peptide displacement | Potency, µM (series often up to 114 µM), actives largely listed as inhibitors | 4.4% of 360,000 active | AID 504333; also: nearly all actives have a fitted effect of over 60% in size
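Inhibition is scored as reduced AlphaScreen emission. The BAZ2B/b-H3(5-23)K14Ac complex (50 nM each) in PBS pH 7.4, 0.01% Tween-20 meets compound (up to 110 uM) for 30 min at RT before bead addition.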
HP1b binding inh: blocks HP1-beta chromodomain binding to methylated histone tails | AlphaScreen HP1-beta / biotin-H3K9me3 peptide binding | Potency, µM (doses to about 114 µM), most hits filed as inhibitors | 0.56% of 390,000 active | AID 540317; also: nearly all actives have a fitted effect of over 70% in size
Target sequence (P83916 whole entry, looked up): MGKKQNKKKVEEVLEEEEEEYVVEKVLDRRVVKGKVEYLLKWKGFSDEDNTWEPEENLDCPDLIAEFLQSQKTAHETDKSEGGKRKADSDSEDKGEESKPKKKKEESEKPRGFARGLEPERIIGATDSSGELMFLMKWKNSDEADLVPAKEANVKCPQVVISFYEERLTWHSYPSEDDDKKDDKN
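HP1-beta protein (50 nM final) preincubated 30 min at room temperature with biotinylated H3(1-18)K9me3 peptide (50 nM) in PBS pH 7.4, 0.01% Tween-20, then compound added for 30 min. AlphaScreen streptavidin donor/nickel chelate acceptor beads (10 ug/mL final), 30 min dark, luminescence read.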
G9a block: inhibitors of human histone lysine methyltransferase G9a. Potency, µM (series often up to 102 µM), usual class: inhibitors. G9a H3K9 monomethylation, AlphaScreen, 2 h. AID 504332. 8.8% of 350,000 active. Q96KQ7; also: nearly all actives have a fitted effect of over 75% in size
Target sequence (Q96KQ7 913-1193 limits assumed): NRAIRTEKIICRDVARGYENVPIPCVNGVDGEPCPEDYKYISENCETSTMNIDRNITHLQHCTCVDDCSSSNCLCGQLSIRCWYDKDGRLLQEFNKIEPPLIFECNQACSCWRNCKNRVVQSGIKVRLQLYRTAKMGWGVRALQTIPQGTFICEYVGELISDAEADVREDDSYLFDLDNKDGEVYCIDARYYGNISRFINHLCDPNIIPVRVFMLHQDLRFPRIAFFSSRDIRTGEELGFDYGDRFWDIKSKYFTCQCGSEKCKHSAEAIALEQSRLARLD
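Readings reflect AlphaScreen signal from monomethyl-H3K9 antibody detection. HMT at 20 nM; substrate b-H3K9 500 nM; cofactor SAM 20 uM; 2 h RT reaction; compounds tested as titrations in qHTS with 15 min preincubation.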
Numbers stand for hits; i = inactive; ? = inconclusive; nt = not tested or not shown; [ ] = remark or other dose. Sampled rows, rich in hits. Any-hit rate of the full collection: about 10%. Calls follow the shape of the dose curve; as a rule, active = well fitted curve in the direction sought with a large enough effect; inconclusive = small, poorly fitted or top-dose-only effect, or another doubt; inactive = no such curve, though single readings can be large; an effect the other way counts as inactive or inconclusive.

SMILES	GLS inh	L3MBTL1 inh	JMJD2A Tudor	BAZ2B inh	HP1b binding inh	G9a block
CCn1nc(C)c2c(-c3ccccc3)cc(=O)n(C(C)C(=O)Nc3cccc(F)c3)c21 (stereo unspecified)	i	nt	i	i	i	i
CCCN(CCc1cccs1)[C@H]1CCc2c(O)cccc2C1	i	nt	nt	nt	nt	i[12.7 µM]
O=C1NCC(c2ccccc2)C1C(=O)N/N=C\c1ccc(-c2cccc(Cl)c2Cl)o1 (stereo unspecified)	i	nt	?	?	i	13µM
Cc1ccc(NNC(=S)Nc2ccc(C(C)C)cc2)c(C)c1	?	?	14µM	35µM	22µM	11µM
CSc1nncc(/C(C)=N\Nc2ccccc2C)n1	i	nt	i	i	i	2.5µM
O=C(Nc1nnc(C2=COCCO2)o1)c1ccc(F)cc1	i	nt	56µM	22µM	i	nt
c1ccc(N2CCN(c3nc4ccccc4n4cnnc34)CC2)cc1	i	nt	i	i	i	i
Cc1cc(C)cc(N(CC(=O)Nc2c(C)cc(C)cc2C)S(=O)(=O)c2c(C)nn(C)c2C)c1	i	nt	i	i	i	i
COc1ccc(C(O)(CCN2CCCCC2)C2CCCCC2)cc1 (stereo unspecified)	i	nt	i	i	i	50µM
CCNc1ncc2nc(-c3cccs3)c(=O)n(Cc3cccc(OC)c3)c2n1	nt	nt	nt	nt	nt	i[0.501 µM]
COc1cnc(-c2ccccn2)nc1Sc1ccccc1Cl	i	i	?	i	i	i
O=C(NC(C(=O)c1ccccc1)n1cnccc1=O)c1ccccc1 (stereo unspecified)	i	i	i	i	i	nt
COc1cccc(NC(=O)c2nn(-c3ccc(C)cc3)c(=O)n(C)c2=O)c1	i	nt	i	i	i	i
Cc1ccc2nc(N(CCCN(C)C)C(=O)c3ccc(S(=O)(=O)N4CCOCC4)cc3)sc2c1	i	nt	i	i	i	i
CCOc1cc(CNC(=O)c2ccc(Cn3c(=O)c4cccn4c4cccnc43)cc2)ccc1OC	i	nt	i	i	i	i
COc1ccc(N2CCN(c3ncnc4scc(-c5ccccc5)c34)CC2)cc1	i	nt	25.1µM	14.1µM	?	7.94µM
COC(=O)c1ccccc1NC(=O)C1(c2cccs2)CCOCC1	i	nt	?	i	i	i
C=CCOc1ccc(C2c3c(oc4ccccc4c3=O)C(=O)N2CCCN2CCOCC2)cc1 (stereo unspecified)	i	i	i	i	i	50µM
O=C1C=CC(=O)C(C2=C3C(=O)N(CCc4ccccc4)CC(=O)N3CCC2)=C1	?	i	3.16µM	50.1µM	6.31µM	1.26µM
Cc1cccc(C(=O)N/N=C/c2ccccn2)c1	i	i	?	i	i	15.8µM
C/C(=N\NC(=O)c1ccc(NS(=O)(=O)c2cccs2)cc1)c1ccc(O)cc1O	?	i	i	10µM	i	nt
COC(=O)c1cccc(C(=O)N2CCCC(Nc3ccc(C)c(C)c3)C2)c1 (stereo unspecified)	i	nt	i	?	i	50µM
Cc1c(NC(=O)CN2CCN(c3ccc([N+](=O)[O-])cc3)CC2)c(=O)n(-c2ccccc2)n1C	i	nt	i	i	i	i
Cc1ccc(C2=NN(C(=O)CSc3nccn3C)C(c3ccco3)C2)cc1 (stereo unspecified)	i	nt	?	?	i	?
CN(C)c1ccc2c(c1)C(=NO)c1ccccc1-2	i	nt	40µM	nt	45µM	nt
SMILES	GLS inh	L3MBTL1 inh	JMJD2A Tudor	BAZ2B inh	HP1b binding inh	G9a block
COc1ccc(C(=O)N(Cc2ccccc2)Cc2ccc(OC)c(COc3ccc(NC(C)=O)cc3)c2)cc1	nt	nt	?	nt	i	nt
O=C1CSC(c2cccs2)N1c1ccccc1 (stereo unspecified)	i	i	i	i	i	i
COc1ccc(-c2ccc(NCCN3CCOCC3)nn2)cc1OC	i	i	i	i	i	nt
O=C(Nc1ccc(S(=O)(=O)N2CCOCC2)cc1)c1ccc(S(=O)(=O)N2CCOCC2)cc1	i	nt	i	i	i	?
CCN(C(=O)c1sc2nc3n(c(=O)c2c1C)CCCC3)c1ccccc1F	i	nt	i	i	i	12.6µM
CCCSc1nc(C)c2cc(C)cc(C)c2n1	i	nt	i	i	i	i
O=c1c(Cl)c(NCCCO)cnn1-c1nc2ccccc2[nH]1	i	i	i[11.4 µM]	50µM	i	i[12.7 µM]
COc1ccc2nc(-c3ccco3)c(-c3ccco3)nc2c1	i	nt	?	50µM	i	?
CC(C)c1ccc(NC(=O)CCNS(=O)(=O)c2ccc3c(c2)oc(=O)n3C)cc1	i	nt	i	i	i	i
Cc1ccc(NC(=O)c2ccccc2)cc1	i	i	i	i	i	i[12.7 µM]
COc1ccc(OCc2ccc(/C=N\NC(=O)c3sccc3C)o2)cc1	i	nt	i	i	i	39.8µM
O=C(CSc1nnc(-c2ccc(Cl)cc2)o1)N1CCOCC1	i	nt	i	i	i	i
NC(N)=N/N=C/c1ccc2cccc(OCc3ccccc3)c2n1	i	i	?	i	i	i
CCn1cc(C(=O)Nc2cccc(Cl)c2)c2cc(OC)c(OC)cc2c1=O	i	nt	i	i	i	i
CCOc1ccc(NC(=O)CSc2cn(CC(=O)N3CCOCC3)c3ccccc23)cc1	i	nt	i	i	i	i
Cc1ccc(-n2ncc(C(=O)N3CCN(Cc4ccccc4)CC3)c2C2CCN(C(=O)OC(C)(C)C)CC2)c(C)c1	i	nt	i	i	i	i
O=C(/C=C/c1ccco1)NC(=S)Nc1cccc(-c2nc3ccccc3o2)c1	i	i	50µM	45µM	i	?
COc1ccc(NC(=S)NNC(=O)CNc2ccc(Cl)cc2)cc1	i	i	i	?	i	10µM
Cc1cc2c(c(C)c1Cl)C(c1ccc3c(c1)OCO3)CC(O)(c1ccccc1)O2 (stereo unspecified)	nt	nt	i	nt	i	nt
COc1ccc([N+](=O)[O-])cc1NS(=O)(=O)c1cccc(C(=O)O)c1	i	i	32µM	i	i	i
COc1ccc(N2C(=O)C(Cl)=C(Nc3ccccc3OC)C2=O)cc1	i	i	?	?	i	45µM
O=S(=O)(c1ccc(NC(=S)Nc2ccccc2)cc1)N1CCOCC1	i	i	i	i	i	79.4µM
COc1ccc(NCc2nn(CC(=O)c3ccc(Br)cc3)c3[n+]2CCCCC3)cc1	?	i	44.7µM	35.5µM	i	35.5µM
Cc1nc(N2CCCC2)c2c(C(=O)N3CCN(c4cccc(Cl)c4)CC3)c(C)oc2n1	i	nt	i	i	i	i
